Experimental data: PubChem BioAssay (NCI)
About 79,000 compounds went through this panel and 15% of them were active in at least one assay; those are over-represented in the sample as a whole. Unmarked numbers belong to inactive results. The source made the active and inactive calls. Rule as the data show it: active = growth inhibition above about 70%; inactive = the rest.

Tests used:
[1] = NCI Yeast Anticancer Drug Screen. Data for the rad50 strain (AID 155);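 also: 0% = growth of vehicle-only cultures of the same strain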; settings: S. cerevisiae rad50 strain growth inhibition, hits give high values
How it was run: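 Cells are treated with compound, grown, and their growth is then scored against vehicle-only cultures of the same repair-deficient yeast strain.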

[2] = NCI Yeast Anticancer Drug Screen. Data for the mec2-1 strain (AID 157); settings: S. cerevisiae mec2-1 strain, hits give high values
How it was run: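 Vehicle-treated cultures served as reference for growth inhibition of compound-exposed mec2-1 yeast.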

[3] = NCI Yeast Anticancer Drug Screen. Data for the sgs1 mgt1 strain (AID 161);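 also: 0% = growth of cultures given vehicle only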; settings: S. cerevisiae sgs1 mgt1 strain, hits give high values
How it was run: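 Read-out: growth inhibition vs vehicle controls. Cells: mutant yeast strain deficient in DNA damage repair.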

[4] = NCI Yeast Anticancer Drug Screen. Data for the cln2 rad14 strain (AID 165);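 also: 0% = growth equal to vehicle treated cultures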; settings: S. cerevisiae cln2 rad14 strain, hits give high values
How it was run: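 Each compound was tested on cln2 rad14 yeast. Inhibition of growth was calculated against vehicle-exposed controls.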

[5] = NCI Yeast Anticancer Drug Screen. Data for the bub3 strain (AID 167); settings: S. cerevisiae bub3 mutant strain, hits give high values
How it was run: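 Part of a panel of yeast mutants defective in DNA damage repair or cell cycle regulation. Each strain is grown with compound, and inhibition is calculated relative to solvent-treated cultures.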

[6] = NCI Yeast Anticancer Drug Screen. Data for the mlh1 rad18 strain (AID 175); settings: S. cerevisiae mlh1 rad18 strain growth inhibition, hits give high values
How it was run: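 Vehicle-treated cultures served as the reference for growth inhibition in a yeast strain carrying DNA damage repair alterations exposed to each compound.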

[7] = at 5.0 µM (retest, dose inferred, filed as 0.5)
[8] = at 50.0 µM (retest, dose inferred, filed as 5.0)

| Structure (SMILES) | growth inhibition [1, 7] [%] | growth inhibition [1, 8] | growth inhibition ([1]; at 50.0 µM) | growth inhibition [2, 7] [%] | growth inhibition [2, 8] | growth inhibition ([2]; at 50.0 µM) | growth inhibition [3, 7] | growth inhibition [3, 8] | growth inhibition ([3]; at 50.0 µM) | growth inhibition [4, 7] [%] | growth inhibition [4, 8] | growth inhibition ([4]; at 50.0 µM) | growth inhibition [5, 7] | growth inhibition [5, 8] | growth inhibition ([5]; at 50.0 µM) | growth inhibition [6, 7] | growth inhibition [6, 8] | growth inhibition ([6]; at 50.0 µM) |
| --- | --- | --- | --- | --- | --- | --- | --- | --- | --- | --- | --- | --- | --- | --- | --- | --- | --- | --- |
| [C-]#[O+].[C-]#[O+].[C-]#[O+].[C-]#[O+].[Mo].c1cnc2c(c1)ccc1cccnc12 | -2 | 0% | 81% (active) | -8 | -6% | 60.4% | -6% | -2% | 71.4% (active) | -5 | -17% | 39.6% | -1% | 6% | 79.1% (active) | -4% | -8% | 81.9% (active) |
| c1ccc2c(c1)[O][Sn][O]2 | 0 | 6% | 98.8% (active) | 1 | 3% | 99.2% (active) | -1% | 1% | 39.8% | 0 | -1% | 98.8% (active) | -1% | 2% | 99.4% (active) | 1% | 3% | 99% (active) |
| CC1(C)N=C(N)N=C(N)N1c1ccc(OCC(=O)Nc2cccc(S(=O)(=O)F)c2)c(Cl)c1 | 4 | 38% | 70.5% (active) | -20 | 97% (active) | 95.6% (active) | -3% | 63% | 64.1% | -2 | -5% | -25.9% | -6% | 32% | -1.45% | 12% | 65% | 45% |
| O=NN(CC(=O)O)c1ncccn1 | -1 | 0% | -6.25% | -3 | 0% | 1.45% | -2% | -3% | -8.05% | -6 | 1% | 36.7% | -2% | 0% | -13.4% | -1% | -2% | 29.4% |
| CCOP(=O)(O)C(Nc1ccc(N=Nc2ccccc2)cc1)c1ccc(C(Nc2ccc(N=Nc3ccccc3)cc2)P(=O)(O)OCC)cc1 (configuration not stated) | -4 | 35% | 54% | -6 | 27% | 67.7% | 3% | 37% | 86% (active) | -8 | -6% | 41.3% | -5% | 31% | 57.5% | -5% | 31% | 90.1% (active) |
| CCCCCc1cc(/C=C2/N=C(c3ccc[nH]3)C=C2OC)[nH]c1C | 47 | 77% (active) | 83.9% (active) | 49 | 81% (active) | 85.5% (active) | 75% (active) | 86% (active) | 86.8% (active) | 46 | 81% (active) | 84.3% (active) | 80% (active) | 79% (active) | 83.8% (active) | 71% (active) | 77% (active) | 84% (active) |
| [Au+].[Au+].[Au+].[c-]1nccn1Cc1ccccc1.[c-]1nccn1Cc1ccccc1.[c-]1nccn1Cc1ccccc1 | 13 | 97% (active) | 76.6% (active) | 11 | 98% (active) | 88.2% (active) | 29% | 97% (active) | 88.9% (active) | 12 | 97% (active) | 88.8% (active) | 18% | 98% (active) | 84.3% (active) | 57% | 96% (active) | 90.9% (active) |
| Cc1cc[n+](C2=C(Nc3c(C)cccc3C)C(=O)c3ccccc3C2=O)cc1 | 44 | 88% (active) | 89.7% (active) | 5 | 61% | 73.2% (active) | -6% | 67% | 68.1% | -7 | 54% | 15.2% | 6% | 66% | 48.4% | -1% | 51% | 71.2% (active) |
| O=C1OCC2CC3C4C=CC(C4)C3C12 (configuration not stated) | 40 | 99% (active) | 99.2% (active) | 47 | 100% (active) | 99.5% (active) | 69% | 99% (active) | 99.4% (active) | 4 | 99% (active) | 99% (active) | 20% | 99% (active) | 99.4% (active) | 77% (active) | 99% (active) | 99.2% (active) |
